“And” between values parts separate entries of the source, which are not always exact repeats. Identical values can stand only once. Records with an inconclusive call do not appear. The source made the active and inactive calls. Unless noted, calls follow the shape of the dose curve; as a rule, active = well fitted curve in the direction sought with a large enough effect; inconclusive = small, poorly fitted or top-dose-only effect, or another doubt; inactive = no such curve, though single readings can be large; an effect the other way counts as inactive or inconclusive.
How the values were obtained:
[1] = biological target: Cellular tumor antigen p53 (Homo sapiens) (UniProt P04637); assay: Primary qHTS for small molecule compounds that upregulate eGFP-tagged delta133p53alpha (in N-terminal) cells. (AID 2060322); details: NCI-H358 eGFP-delta133p53alpha fluorescence, 24 h; activation: hits give high values;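 also: cells pre-induced with doxycycline then dosed without doxycycline; series mostly up to about 56 µM; 0% = DMSO vehicle and 100% = reference activator; nearly all actives have a fitted effect of over 75% in size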
Procedure, shortened: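 NCI-H358 cells pre-induced 24 h with 10 ng/ml doxycycline for eGFP-delta133p53alpha, plated dox-free and exposed 24 h at 37C to titrated compounds. Fixed, Hoechst-stained; gated GFP peak intensity by laser scanning cytometry, normalized to DMSO (0%) and 57.5 uM 5-azacytidine (100%).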

[2] = biological target: Cellular tumor antigen p53 (Homo sapiens) (UniProt P04637); assay: Primary qHTS for small molecule compounds that upregulate eGFP-tagged delta133p53alpha (in C-terminal) cells. (AID 2060324);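 also: 0% = DMSO wells and 100% = 57.5 µM 5-azacytidine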
Procedure, shortened: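 Concentration-response screen: compounds titrated onto pre-induced NCI-H358 D133p53a-eGFP cells, incubated one day, fixed with 3.5% PFA. Per-cell GFP peak intensity was gated, then normalized against intraplate controls.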

[3] = biological target: Aldehyde dehydrogenase, mitochondrial (Homo sapiens) (UniProt P05091); assay: qHTS for Inhibitors of the Aldehyde Dehydrogenase Family (ALDH2) Validation screens (AID 2061302; active = well fitted inhibition curve with a large enough effect; title and protocol of this record describe different tests;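 also: plate controls were DMSO vehicle for no effect and maximal DPI positive control response for full effect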)
[4] = biological target: Retinaldehyde dehydrogenase 3 (Homo sapiens) (UniProt P47895); assay: qHTS for Inhibitors of the Aldehyde Dehydrogenase Family (ALDH1A3) Validation screen (AID 2061312); also: % is scaled to controls: 0 for no effect and ±100 for the full control effect; nearly all actives have a fitted effect of over 45% in size
[5] = BET inhibitor-based combinations targeting novel dependencies in MECOM-rearranged (r) AML: SET-2 cell line (AID 2202231); details: SET-2 AML cells viability, CellTiter-Glo luminescence, 48 h; viability: hits give low values, concentration not given here; also: nearly all actives have a fitted effect of over 35% in size; also: potency is read from the fitted curve at half-maximal effect;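 as to viability: plate controls were DMSO treated cells for no effect and wells without cells for full effect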
Procedure, shortened: (§1)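 Cells were plated at 500 per well and exposed to an 11-point dose series of each drug for 48 hr. Viability was measured by CellTiter-Glo luminescence, normalized to DMSO and empty-well controls, and summarized as AUC and per-cell-line Z-AUC.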

[6] = BET inhibitor-based combinations targeting novel dependencies in MECOM-rearranged (r) AML: OCI-AML3 cell line (AID 2202232); details: Potency: OCI-AML3 viability; also: nearly all actives have a fitted effect of over 35% in size; also: potency is read from the fitted curve at half-maximal effect
Procedure, shortened: as §1

[7] = BET inhibitor-based combinations targeting novel dependencies in MECOM-rearranged (r) AML: MV-4-11 cell line (AID 2202233); also: nearly all actives have a fitted effect of over 45% in size; also: potency is read from the fitted curve at half-maximal effect
Procedure, shortened: (§2)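 Activity is given as area under the curve and as Z-AUC, mean-centred within each cell line. It comes from 11-point dose curves normalized to DMSO and empty wells. CellTiter-Glo luminescence was read after 48 hr drug exposure of 500 cells/well.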

[8] = BET inhibitor-based combinations targeting novel dependencies in MECOM-rearranged (r) AML: HNT-34 cell line (AID 2202234); also: nearly all actives have a fitted effect of over 35% in size; also: potency is read from the fitted curve at half-maximal effect
Procedure, shortened: as §2

[9] = BET inhibitor-based combinations targeting novel dependencies in MECOM-rearranged (r) AML: AML-191 cell line (AID 2202236; also: nearly all actives have a fitted effect of over 35% in size; also: potency is read from the fitted curve at half-maximal effect)
Procedure, shortened: as §1

[10] = BET inhibitor-based combinations targeting novel dependencies in MECOM-rearranged (r) AML: AML-194 cell line (AID 2202237; also: nearly all actives have a fitted effect of over 40% in size; also: potency is read from the fitted curve at half-maximal effect)
Procedure, shortened: as §1

[11] = BET inhibitor-based combinations targeting novel dependencies in MECOM-rearranged (r) AML: UCSD-AML1 cell line (AID 2202235); also: nearly all actives have a fitted effect of over 40% in size; also: potency is read from the fitted curve at half-maximal effect
Procedure, shortened: as §2

[12] = biological target: Retinaldehyde dehydrogenase 3 (Homo sapiens) (UniProt P47895); assay: qHTS for Inhibitors of the Aldehyde Dehydrogenase Family (ALDH1A3) Primary screen (AID 2061315);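 also: plate controls were DMSO vehicle for no effect and reference inhibitor for full effect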

Sequence of Cellular tumor antigen p53 (Homo sapiens) (P04637 whole entry, looked up): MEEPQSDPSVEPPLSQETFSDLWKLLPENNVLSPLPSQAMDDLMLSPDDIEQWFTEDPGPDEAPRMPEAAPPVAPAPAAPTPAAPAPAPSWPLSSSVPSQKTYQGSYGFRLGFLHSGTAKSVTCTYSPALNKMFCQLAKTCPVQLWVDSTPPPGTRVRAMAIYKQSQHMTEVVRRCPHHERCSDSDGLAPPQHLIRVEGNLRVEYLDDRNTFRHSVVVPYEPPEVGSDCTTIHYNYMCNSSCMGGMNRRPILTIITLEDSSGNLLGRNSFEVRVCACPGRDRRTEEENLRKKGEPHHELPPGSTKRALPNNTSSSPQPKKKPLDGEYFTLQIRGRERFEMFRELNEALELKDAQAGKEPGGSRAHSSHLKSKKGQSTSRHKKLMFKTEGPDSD

CCCc1c(OCCCOc2ccc(OCC(=O)O)cc2)ccc(C(C)=O)c1O
inactive: activation [1] -13.9% | Potency [2] | Potency [3] | Potency [4] | viability [5] 119% | Potency [6] | Potency [7] | Potency [8] | Potency [9] | Potency [10]

CC[C@H](NC(=O)c1c(C)c(-c2ccccc2)nc2ccccc12)c1ccccc1
inactive: activation [1] -16.3% | Potency [2] | Potency [3] | Potency [4]

CN(C)c1nc(N(C)C)nc(N(C)C)n1
inactive: activation [1] -31.8% and -1.51% and -37.1% | Potency [2] | Potency [3] | Potency [4] | viability [5] 111% | Potency [6] | Potency [7] | Potency [8] | Potency [11] | Potency [9] | Potency [10]

CCCNCC(O)COc1ccccc1C(=O)CCc1ccccc1 (stereo not drawn)
inactive: activation [1] 15% and -5.02% and 3.52% | Potency [2] | Potency [3] | Potency [4] | viability [5] 84.2%

CC(CCc1ccccc1)NCC(O)c1ccc(O)c(C(N)=O)c1 (stereo not drawn)
inactive: activation [1] 11.5% and 18% | Potency [2] | Potency [3] | Potency [4] | Potency [12]

Cc1cc(Cl)ccc1OCCCC(=O)NO
active: Potency [5] 1.32 µM | Potency [6] 20.9 µM | Potency [7] 18.6 µM | Potency [8] 1.48 µM | Potency [11] 3.72 µM | Potency [9] 3.72 µM | Potency [10] 4.17 µM
inactive: activation [1] 35.3% and -37.1% and -6.7% | Potency [2] | Potency [3] | Potency [4]

CCn1cc(C(=O)O)c(=O)c2cc(F)c(N3CCNC(C)C3)c(F)c21 (stereo not drawn)
inactive: activation [1] -0.837% and 16.4% and -15.6% | Potency [2] | Potency [3] | Potency [4] | viability [5] 95.2% | Potency [6] | Potency [7] | Potency [8] | Potency [11] | Potency [9] | Potency [10]

O=C(O)C1CCCN(CCC=C(c2ccccc2)c2ccccc2)C1 (stereo not drawn)
inactive: activation [1] -10.3% | Potency [2] | Potency [3] | Potency [4] | viability [5] 117% | Potency [6] | Potency [7] | Potency [8] | Potency [11] | Potency [9] | Potency [10]

CCCCNc1cc(C(=O)O)cc(S(N)(=O)=O)c1Oc1ccccc1
inactive: activation [1] 1.67% and 7.38% and -16.3% | Potency [2] | Potency [3] | Potency [4] | viability [5] 115% | Potency [6] | Potency [7] | Potency [8] | Potency [11] | Potency [9] | Potency [10]

NC(=O)c1ccc2[nH]ccc2c1
inactive: activation [1] 3.04% | Potency [2] | Potency [3] | Potency [4] | viability [5] 107% | Potency [6] | Potency [7] | Potency [8] | Potency [11] | Potency [9] | Potency [10]

c1ccc2c(c1)CC(N1CCN(c3cccc4c3OCCO4)CC1)C2
inactive: activation [1] 1.22% | Potency [2] | Potency [3] | Potency [4]

COc1ccc([C@@H]2Sc3ccccc3N(CCN(C)C)C(=O)[C@@H]2OC(C)=O)cc1
inactive: activation [1] 17.5% and -3.98% | Potency [2] | Potency [3] | Potency [4] | viability [5] 101% | Potency [6] | Potency [7] | Potency [8] | Potency [11] | Potency [9] | Potency [10]

CC(C)C[C@H](NC(=O)[C@@H](O)[C@H](N)Cc1ccccc1)C(=O)O
inactive: activation [1] -10.8% | Potency [2] | Potency [3] | Potency [4] | viability [5] 104% | Potency [6] | Potency [7] | Potency [8] | Potency [11] | Potency [10]

Cn1cnc2c(NCc3ccccc3)nc(NCCO)nc21
inactive: activation [1] -37% | Potency [2] | Potency [3] | Potency [4]

C1COC(NC(C2CC2)C2CC2)=N1
inactive: activation [1] 11% and 4.18% | Potency [2] | Potency [3] | Potency [4] | viability [5] 117% | Potency [6] | Potency [7] | Potency [8] | Potency [11] | Potency [9] | Potency [10]

COc1ccc(C2CNC(=O)C2)cc1OC1CCCC1 (stereo not drawn)
inactive: activation [1] 8.47% and 29.3% | Potency [2] | Potency [3] | Potency [4] | viability [5] 119% | Potency [6] | Potency [7] | Potency [8] | Potency [11] | Potency [9] | Potency [10]

CCCCN(CCCC)CC(O)c1cc(Cl)cc2c1-c1ccc(Cl)cc1/C2=C/c1ccc(Cl)cc1 (stereo not drawn)
inactive: activation [1] 22.6% and -82.3% | Potency [2] | Potency [3] | Potency [4] | viability [5] 104% | Potency [6] | Potency [7] | Potency [8] | Potency [11] | Potency [9] | Potency [10]

CN(CCOc1ccc(NS(C)(=O)=O)cc1)CCc1ccc(NS(C)(=O)=O)cc1
inactive: activation [1] -5.08% and 6.34% and 4.63% | Potency [2] | Potency [3] | Potency [4] | viability [5] 110% | Potency [6] | Potency [7] | Potency [8] | Potency [11] | Potency [9] | Potency [10]
